System: RIVA
Test: growth inhibition by drug alone (1 - RLU/untreated control) (fraction); higher = stronger inhibition
Settings: 177Lu-lilotomab satetraxetan 0 ug/ml
Experimental: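 RIVA (RI-1) ABC-DLBCL cells were pretreated or not for 18 h with 0.5 ug/ml 177Lu-lilotomab satetraxetan (600 MBq/mg), washed and seeded (3000 cells/well) on 384-well plates pre-printed with the Selleck Cambridge Cancer Compound library. Viability was read by RealTime-Glo luminescence on days 3-6 after seeding. Effect = 1 - RLU/mean RLU of the 48 untreated no-drug control wells per plate; Bliss score = (M-E)/(1-Fa).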

| SMILES | growth inhibition by drug alone (10 nM, time (day): 3) | growth inhibition by drug alone (10 nM, time (day): 4) | growth inhibition by drug alone (10 nM, time (day): 5) | growth inhibition by drug alone (10 nM, time (day): 6) | growth inhibition by drug alone (100 nM, time (day): 3) | growth inhibition by drug alone (100 nM, time (day): 4) | growth inhibition by drug alone (100 nM, time (day): 5) | growth inhibition by drug alone (100 nM, time (day): 6) |
| --- | --- | --- | --- | --- | --- | --- | --- | --- |
| O=C(Oc1ccc([N+](=O)[O-])cc1)N1CCC(C(O)(c2ccc3c(c2)OCO3)c2ccc3c(c2)OCO3)CC1 | 0.0104 | -0.0507 | -0.0874 | -0.233 | -0.163 | -0.136 | -0.159 | -0.226 |
| N[C@@H](Cc1ccc(N(CCCl)CCCl)cc1)C(=O)O [Melphalan] | -0.0205 | 0.000425 | -0.0866 | -0.459 | -0.259 | -0.175 | -0.164 | -0.265 |
| CCC1(c2ccc(N)cc2)CCC(=O)NC1=O (stereo not given) [Aminoglutethimide (Cytadren)] | -0.0651 | -0.101 | -0.237 | -0.445 | -0.578 | -0.484 | -0.518 | -0.688 |
| CC(=O)Nc1ccc(OC[C@](C)(O)C(=O)Nc2ccc([N+](=O)[O-])c(C(F)(F)F)c2)cc1 [Andarine (GTX-007)] | 0.017 | -0.0064 | -0.271 | -0.322 | -0.229 | -0.219 | -0.21 | -0.215 |
| N.N.[Cl][Pt][Cl] [Cisplatin] | -0.00407 | -0.0943 | -0.0938 | -0.114 | 0.0654 | -0.0804 | -0.0914 | -0.104 |

From the supplement of paper PMC6897291
